# According to PubChem BioAssay (NCI):
# About 83,000 compounds went through this panel and 20% of them were active in at least one assay; those are over-represented in the sample as a whole.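 Assay: single dose, 48 h. Readout: percent growth (0 = no net growth; negative = cell death). Active: <10.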 Values without a mark were called inactive. Activity calls are given as the source filed them.
# How the values were obtained:
# Assay in all cases: NCI-60 one-dose screen, 48 h (100 = growth as untreated, 0 = no growth, -100 = all killed)
# Conditions in all cases: 10 µM unless noted
# [1] = test system: DU-145 prostate
# [2] = test system: K-562 leukemia
# [3] = test system: MALME-3M melanoma
# [4] = test system: MDA-MB-231 breast
# [5] = test system: RXF 393 renal
# [6] = test system: SF-268 CNS
# [7] = test system: SF-295 CNS
# [8] = test system: SF-539 CNS
# [9] = test system: UACC-257 melanoma
# [10] = test system: M14 melanoma
# [11] = test system: HCT-15 colon
# [12] = test system: HT29 colon
# [13] = test system: SNB-75 CNS
# [14] = test system: SNB-19 CNS
# [15] = test system: U251 CNS
# [16] = test system: PC-3 prostate
# [17] = test system: SK-MEL-5 melanoma
# [18] = test system: UACC-62 melanoma
# [19] = test system: LOX IMVI melanoma
# [20] = test system: SK-MEL-28 melanoma
SMILES,growth [1],growth [2],growth [3],growth [4],growth [5],growth [6],growth [7],growth [8],growth [9],growth [10],growth [11],growth [12],growth [13],growth [14],growth [15],growth [16],growth [17],growth [18],growth [19],growth [20]
COC(=O)c1ccc(CSc2nnc(-c3c(C)nc4ccc(C)cn34)o2)cc1,106%,82.6%,111%,84.1%,97%,102%,105%,103%,116%,105%,104%,111%,85.9%,94.2%,99.2%,106%,93.8%,89.2%,94.2%,103%
Cc1ccc(C2SCC(=O)N2Cc2ccccc2)cc1 (stereo not given),118%,110%,93.3%,98.3%,114%,115%,95%,109%,97.7%,104%,100%,96.9%,95.1%,98.9%,97.6%,92.1%,105%,91.7%,97.9%,106%
O=C1/C(=C\c2c[nH]c3ccccc23)c2ccccc2N1c1c(Cl)cccc1Cl,14.5%,-0.66% (active),-16.8% (active),-2.7% (active),-43.5% (active),23.7%,-47.9% (active),-59.9% (active),23.6%,-86.3% (active),5.59% (active),-29.6% (active),39.2%,37%,-34% (active),2.68% (active),-39.2% (active),-58.6% (active),-100% (active),-30.6% (active)
Oc1ccc(CN2CCC(N3CCOCC3)CC2)c2cccnc12,29.3%,12.9%,-0.979% (active),31%,13.1%,32.3%,5.68% (active),13.6%,7.47% (active),24.2%,17.7%,103%,32%,17.6%,16.9%,15.3%,-45.8% (active),12.9%,15.2%,39.5%
NC[C@H](O)c1ccc(O)c(O)c1,106%,106%,111%,78.8%,117%,112%,123%,92%,109%,95.9%,104%,102%,120%,112%,106%,99.7%,104%,102%,94.2%,116%
COc1cc(-c2n/c(=C\c3c(O)[nH]c4ccc(Cl)cc34)cc3c2=Nc2ccccc2-3)cc(OC)c1OC,-15.4% (active),3.48% (active),-40.3% (active),-14.9% (active),-70.3% (active),-11.8% (active),7.89% (active),31.2%,27.2%,0.836% (active),28.4%,-11.2% (active),-4.26% (active),14.9%,-84.3% (active),-13.1% (active),44.7%,2.11% (active),-63.6% (active),16.5%
COc1ccc(-c2nc3sccn3c2-c2cc(-c3cc(OC)c(OC)c(OC)c3)on2)cc1,93.3%,47.4%,105%,80.9%,110%,98.2%,109%,73.7%,141%,91.7%,96.9%,86.1%,77.4%,87.5%,107%,58.9%,68.7%,89.1%,90.5%,127%
Cc1ccc(S(=O)(=O)N/N=C\c2cc(Cl)ccc2O)cc1,92.1%,82%,95.3%,93.8%,91%,94.7%,92.1%,76.6%,107%,96.2%,81.8%,103%,88.5%,86.2%,90.4%,93.6%,99.6%,106%,88.3%,98.3%
O=C(Nc1cccc(Oc2nnc(Cl)c3ccccc23)c1)Nc1ccc(Cl)c(C(F)(F)F)c1,-5.14% (active),-8.66% (active),-49.9% (active),-57.3% (active),-62.3% (active),-32.2% (active),-56.3% (active),-73.4% (active),-68.4% (active),-62.8% (active),-64% (active),-75.9% (active),-59.3% (active),-5.9% (active),-75.4% (active),-38.1% (active),-98.8% (active),-82.5% (active),-93.2% (active),-62.5% (active)
CC1(C)CC[C@]2(C(=O)N3CCOCC3)CC[C@]3(C)C(=CC[C@@H]4[C@@]5(C)CC[C@H](OC(=O)c6cccnc6)C(C)(C)[C@@H]5CC[C@]43C)[C@@H]2C1,60.9%,36%,88.6%,70.4%,84.3%,71.1%,51.2%,71.5%,65.5%,72.8%,49.4%,42.3%,67.7%,67.5%,53.2%,38.9%,54.3%,35.7%,28%,66.1%
CC(C)C(NC(=O)C1(NC(=O)OCc2ccccc2)CCCC1)C(=O)O (stereo not given),118%,91.7%,111%,105%,134%,111%,112%,111%,89.2%,102%,112%,105%,92.3%,103%,86.7%,102%,102%,106%,90.2%,107%
CN(Cc1cnc2nc(N)nc(N)c2n1)c1ccc(C(=O)N[C@@H](CCc2nn[nH]n2)c2nn[nH]n2)cc1,32.8%,18.1%,68.9%,111%,71.1%,39%,40.8%,46.6%,55.8%,29.8%,25.2%,27%,76.6%,53.4%,50.6%,32.6%,41.2%,21.5%,16.1%,103%
Cc1ccc(/C=C/c2c(C(=O)/C=C/c3ccc(C(F)(F)F)cc3)c(C)nc3ccccc23)cc1,-78.3% (active),-16.6% (active),-65.4% (active),-40.5% (active),-87.8% (active),-5% (active),-75.8% (active),-83.4% (active),-17.7% (active),-35.8% (active),-29.6% (active),5.36% (active),-42.5% (active),-62.9% (active),-70.7% (active),-43.8% (active),-86.4% (active),-45.8% (active),-87.3% (active),-63.2% (active)
COc1ccc(-c2cc(-c3ccc(Nc4nc(Nc5ccc(Cl)cc5)nc(Nc5ccc(Cl)cc5)n4)cc3)nc(N)c2C#N)cc1,37.7%,30.1%,-70.3% (active),-30.7% (active),-32.5% (active),59%,415%,-48.7% (active),-13.2% (active),24.9%,10.6%,2.33% (active),-74.1% (active),105%,10.9%,4.49% (active),-67.5% (active),42.4%,-75.1% (active),-47.5% (active)
O=c1[nH][n+](-c2ccc(Cl)cc2)no1,59.7%,10.4%,84.7%,70.7%,121%,47.7%,34.5%,66.7%,64.9%,81.5%,34.5%,95%,74.4%,91.3%,83.2%,72%,96.1%,5.96% (active),28.4%,77.3%
O=C(Nc1ccccc1Cl)Oc1ccc(-c2ccccc2)cc1,120%,110%,122%,107%,109%,119%,114%,95.1%,111%,107%,104%,103%,84.2%,98.4%,112%,99.8%,99.9%,89%,106%,151%
